# Reference: the supplement of paper PMC9135407
# “And” between values parts separate entries of the source, which are not always exact repeats. Identical values can stand only once. Counter-ions that a name gives are not always drawn. The whole screen tested about 5,800 compounds, of which about 620 (11%) showed activity. For the sample, actives were picked, then their nearest neighbours and some compounds at random. Unmarked numbers belong to inactive results.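 Rule for the calls: active = score above a cut-off or among the top three wells of a plate; in these data no inactive exceeds 0.85.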
# Tested on: primary human hepatic stellate cells (donor 1)
# Assay: scaled lipid accumulation score (0 = DMSO-like, 1 = nortriptyline-like); higher = stronger HSC inactivation (lipid re-accumulation), active = hit call of the paper
# Settings: 48 h
# [1] = library stock concentration: 1 mM
# [2] = library stock concentration: 3.33 mM
# [3] = library stock concentration: 10 mM
# [4] = library stock concentration: 80 uM
# [5] = library stock concentration: 400 uM
# [6] = library stock concentration: 2 mM
# [7] = library stock concentration: 4.7 mM
compound,measurement,setting,value
CC(Cc1ccc(O)c(O)c1)C(C)Cc1ccc(O)c(O)c1 (stereo not drawn) [Nordihydroguaiaretic Acid],scaled lipid accumulation score,[1],0.042
COc1ccc(-n2c(C)c([N+](=O)[O-])c3ccc(O)cc32)cc1,scaled lipid accumulation score,[2],0.252
same,scaled lipid accumulation score,[3],0.703
O/N=C/c1ccc(-c2ccc(O)c(F)c2)c(Cl)c1O,scaled lipid accumulation score,[3],0.02
COc1ccc([C@H]2CNC(=O)C2)cc1OC1CCCC1 [(S)-(+)-Rolipram],scaled lipid accumulation score,[3],≤ -0.006
C[C@H](N)C(=O)CCCCCC(=O)O [KAPA (hydrochloride)],scaled lipid accumulation score,[1],0.007
O=C1[C@H](Cc2ccc(O)cc2)N2C(=O)CCN(C(=O)NCc3ccccc3)[C@H]2CN1Cc1cccc2ccccc12,scaled lipid accumulation score,[2],≤ 0
same,scaled lipid accumulation score,[3],0.29
CC(=Cc1ccc(C(=O)O)cc1)c1ccc2c(c1)C(C)(C)CCC2(C)C [TTNPB (Arotinoid Acid)],scaled lipid accumulation score,[2],≤ 0
same,scaled lipid accumulation score,[3],≤ -0.001
CC(=Cc1ccc(C(=O)O)cc1)c1ccc2c(c1)C(C)(C)CCC2(C)C,scaled lipid accumulation score,[1],≤ -0.021
same,scaled lipid accumulation score,[3],≤ 0
CCCCCCCCCC(=O)N[C@@H](Cc1c[nH]c2ccccc12)C(=O)N[C@@H](CC(N)=O)C(=O)N[C@@H](CC(=O)O)C(=O)N[C@@H]1C(=O)NCC(=O)N[C@@H](CCCN)C(=O)N[C@@H](CC(=O)O)C(=O)N[C@H](C)C(=O)N[C@@H](CC(=O)O)C(=O)NCC(=O)N[C@H](CO)C(=O)N[C@@H]([C@H](C)CC(=O)O)C(=O)N[C@@H](CC(=O)c2ccccc2N)C(=O)O[C@@H]1C [DAPTOMYCIN (5 millimolar/DMSO)],scaled lipid accumulation score,[3],≤ 0
CC(C)c1nn(-c2c(Cl)cccc2Cl)c2nc(Cc3ccc(OCCO)cc3)[nH]c(=O)c12,scaled lipid accumulation score,[4],0.074
same,scaled lipid accumulation score,[5],0.071
same,scaled lipid accumulation score,[6],0.275
same,scaled lipid accumulation score,[3],0.136
O=[N+]([O-])c1ccccc1S(=O)(=O)NCC1CCC(CNCC2CCc3ccccc3C2)CC1 (stereo not drawn) [NTNCB hydrochloride],scaled lipid accumulation score,[3],0.622
NC(=O)N/N=C/c1ccc(Oc2ccc(F)cc2)cc1,scaled lipid accumulation score,[3],0.015
C#C[C@]1(O)CC[C@H]2[C@@H]3CCC4=Cc5oncc5CC4(C)[C@H]3CCC21C (stereo partly drawn) [Danazol],scaled lipid accumulation score,[3],0.915 (active)
C#C[C@]1(O)CC[C@H]2[C@@H]3CCc4cc(O)ccc4[C@H]3CC[C@@]21C [Ethinyl Estradiol],scaled lipid accumulation score,[2],≤ 0
same,scaled lipid accumulation score,[3],0.277
C#C[C@]1(O)CC[C@H]2[C@@H]3CCC4=Cc5oncc5C[C@]4(C)[C@H]3CC[C@@]21C,scaled lipid accumulation score,[3],0.336
C#C[C@]1(O)CC[C@H]2[C@@H]3CCc4cc(O)ccc4[C@H]3CC[C@@]21C [Ethinyl estradiol],scaled lipid accumulation score,library stock concentration: 6.7 mM,0.516
same,scaled lipid accumulation score,[3],≤ 0
C#C[C@]1(O)CC[C@H]2[C@@H]3CCc4cc(O)ccc4[C@H]3CC[C@@]21C,scaled lipid accumulation score,[3],0.186
C#C[C@]1(O)CC[C@H]2[C@@H]3CCC4=Cc5oncc5C[C@]4(C)[C@H]3CC[C@@]21C [Danazol],scaled lipid accumulation score,,0.447
same,scaled lipid accumulation score,library stock concentration: 5.9 mM,0.204 and 0.103
same,scaled lipid accumulation score,[3],≤ 0
CC(C)NCCN(C(C)C)S(=O)(=O)c1ccc(Cl)cc1Cl,scaled lipid accumulation score,[3],0.722
CCCCc1oc2ccccc2c1C(=O)c1cc(I)c(OCCN(CC)CC)c(I)c1,scaled lipid accumulation score,library stock concentration: 7.3 mM,0.281
same,scaled lipid accumulation score,library stock concentration: 9.5 mM,1.34 (active)
CCCCc1oc2ccccc2c1C(=O)c1cc(I)c(OCCN(CC)CC)c(I)c1 [Amiodarone HCl],scaled lipid accumulation score,[2],0.394
CCc1oc2ccccc2c1C(=O)c1cc(Br)c(O)c(Br)c1 [Benzbromarone],scaled lipid accumulation score,,0.013
same,scaled lipid accumulation score,[2],≤ 0
same,scaled lipid accumulation score,[7],≤ 0
same,scaled lipid accumulation score,[3],≤ -0.001
CCCCc1oc2ccc(NS(C)(=O)=O)cc2c1C(=O)c1ccc(OCCCN(CCCC)CCCC)cc1 [Dronedarone HCl],scaled lipid accumulation score,[2],0.642
same,scaled lipid accumulation score,[3],0.263
CCCCc1oc2ccccc2c1C(=O)c1cc(I)c(OCCN(CC)CC)c(I)c1 [Amiodarone hydrochloride],scaled lipid accumulation score,,0.445
same,scaled lipid accumulation score,library stock concentration: 2.9 mM,0.417
CCCCc1oc2ccccc2c1C(=O)c1cc(I)c(OCCN(CC)CC)c(I)c1 [Amiodarone],scaled lipid accumulation score,library stock concentration: 3.1 mM,0.438
CCCCc1cc2ccccc2c(OCCN(C)C)n1 [Dimethisoquin hydrochloride],scaled lipid accumulation score,,0.71
CCCCc1oc2ccccc2c1C(=O)c1cc(I)c(OCCN(CC)CC)c(I)c1.Cl [Amiodarone HCl],scaled lipid accumulation score,[3],1.27 (active)
CCc1oc2ccccc2c1C(=O)c1cc(Br)c(O)c(Br)c1,scaled lipid accumulation score,[3],≤ 0
CCCCc1oc2ccccc2c1C(=O)c1cc(I)c(OCCN(CC)CC)c(I)c1.Cl [Amiodarone hydrochloride],scaled lipid accumulation score,[3],1.04 (active)
NC(=O)c1cc[n+](CC2=C(C(=O)O)N3C(=O)[C@@H](NC(=O)C(c4ccccc4)S(=O)(=O)[O-])[C@H]3SC2)cc1 (stereo partly drawn) [Cefsulodin sodium salt hydrate],scaled lipid accumulation score,[3],0.04
NC(=O)c1ccc2nc(-c3ccc(Oc4ccc(Cl)cc4)cc3)[nH]c2c1 [Chk2 Inhibitor II],scaled lipid accumulation score,[2],≤ 0
CCCCCCCCCCCCC/C=C/[C@@H](O)[C@H](CO)NCCCCCCCC [C-8 Ceramine],scaled lipid accumulation score,[1],0.054
CCCCCCCCCCCCC/C=C/[C@@H](O)[C@H](CO)NCCCCCCCC [C8 Ceramine],scaled lipid accumulation score,[1],0.067
CCCCCC(O)C=CC1C(O)CC(O)C1CC=CCCCCOC (stereo not drawn) [Prostaglandin F2.alpha. Alcohol methyl ether],scaled lipid accumulation score,[1],≤ 0
Cc1nc2c(-c3cnc(N)nc3)nc(N3CCOCC3)nc2n1C(C)C,scaled lipid accumulation score,[2],0.019
same,scaled lipid accumulation score,[3],≤ -0.001
"Nc1ccc2c3c(cccc13)C(=O)NC2=O [4-Amino-1,8-naphthalimide] [listing 1 of 2 here]",scaled lipid accumulation score,library stock concentration: 23.6 mM,0.762
O=C1NC(=O)C(c2c[nH]c3ccccc23)=C1c1c[nH]c2ccccc12 [Bisindolylmaleimide IV],scaled lipid accumulation score,[1],≤ 0
same,scaled lipid accumulation score,[2],0.045
"Nc1ccc2c3c(cccc13)C(=O)NC2=O [4-Amino-1,8-naphthalimide] [listing 2 of 2 here]",scaled lipid accumulation score,[3],0.886 (active)
CC(C)C[C@H](NP(=O)(O)O[C@@H]1O[C@@H](C)[C@H](O)[C@@H](O)[C@H]1O)C(=O)N[C@@H](Cc1c[nH]c2ccccc12)C(=O)O [Phosphoramidon Disodium Salt],scaled lipid accumulation score,[2],≤ -0.009
same,scaled lipid accumulation score,[3],≤ 0
Cc1cc(CN2CCN(c3c(Br)cnc4[nH]c(-c5ccc(N6CCN(C)CC6)cc5)nc34)CC2)no1,scaled lipid accumulation score,[2],0.857 (active)
Cc1cc(CN2CCN(c3c(Br)cnc4nc(-c5ccc(N6CCN(C)CC6)cc5)[nH]c34)CC2)no1,scaled lipid accumulation score,[3],0.471
O=C(Nc1ccccc1)Nc1ccc(-c2ccc(C(=O)[C@@H]3CCC[C@H]3C(=O)O)cc2)cc1,scaled lipid accumulation score,[2],≤ 0
same,scaled lipid accumulation score,[3],≤ 0
O=C(Nc1ccc(I)cc1)NC1CCCCC1,scaled lipid accumulation score,[3],0.938 (active)
CC(=O)c1ccc(S(=O)(=O)NC(=O)NC2CCCCC2)cc1 [Acetohexamide],scaled lipid accumulation score,,≤ 0
same,scaled lipid accumulation score,library stock concentration: 6.2 mM,≤ 0
same,scaled lipid accumulation score,[3],0.116
CCCCCC/C=C\CCCCCCCC(=O)OCC [Palmitoleic Acid ethyl ester],scaled lipid accumulation score,[1],≤ 0
COc1ccc(CCn2nnnc2C2(c3ccc(C)cc3)CC2)cc1 [Mephetyl tetrazole],scaled lipid accumulation score,[3],≤ -0.07
COC(=O)C(C)c1ccc(C(=O)c2cccs2)cc1 (stereo not drawn) [Suprofen methyl ester],scaled lipid accumulation score,[3],≤ 0
"COC(=O)c1ccc2c(c1)NC(=O)/C2=C(\Nc1ccc(N(C)C(=O)CN2CCN(C)CC2)cc1)c1ccccc1 [Intedanib (BIBF 1120, Vargatef) (10 mM)]",scaled lipid accumulation score,[3],1.51 (active)
CN1CCN(CC(=O)N2c3ccccc3C(=O)Nc3cccnc32)CC1 [Pirenzepine hydrochloride],scaled lipid accumulation score,[7],≤ 0
same,scaled lipid accumulation score,[3],≤ 0
Cc1scc2c1N(C(=O)CN1CCN(C)CC1)c1ccccc1NC2=O [Telenzepine hydrochloride],scaled lipid accumulation score,[3],0.084
Cc1scc2c1N(C(=O)CN1CCN(C)CC1)c1ccccc1NC2=O [Telenzepine 2HCl],scaled lipid accumulation score,library stock concentration: 5.4 mM,0.006
COC(=O)c1ccc2c(c1)NC(=O)C2=C(Nc1ccc(N(C)C(=O)CN2CCN(C)CC2)cc1)c1ccccc1 [Nintedanib (BIBF 1120)],scaled lipid accumulation score,[2],1.2 (active)
same,scaled lipid accumulation score,[3],1.33 (active)
CN1CCN(CC(=O)N2c3ccccc3C(=O)Nc3cccnc32)CC1 [Pirenzepine 2HCl],scaled lipid accumulation score,library stock concentration: 5.7 mM,≤ -0.006
COC(=O)c1ccc2c(C(=Nc3ccc(N(C)C(=O)CN4CCN(C)CC4)cc3)c3ccccc3)c(O)[nH]c2c1,scaled lipid accumulation score,[4],0.316
same,scaled lipid accumulation score,[5],0.522
same,scaled lipid accumulation score,[6],0.258
Cc1scc2c1N(C(=O)CN1CCN(C)CC1)c1ccccc1NC2=O [Telenzepine dihydrochloride],scaled lipid accumulation score,,≤ 0
same,scaled lipid accumulation score,[3],0.052 and 0.027
"COC(=O)c1ccc2c(c1)NC(=O)/C2=C(\Nc1ccc(N(C)C(=O)CN2CCN(C)CC2)cc1)c1ccccc1 [Intedanib (BIBF 1120, Vargatef) (0.4 mM)]",scaled lipid accumulation score,[5],0.323
"COC(=O)c1ccc2c(c1)NC(=O)/C2=C(\Nc1ccc(N(C)C(=O)CN2CCN(C)CC2)cc1)c1ccccc1 [Intedanib  (BIBF 1120, Vargatef) (2 mM)]",scaled lipid accumulation score,[6],0.838
COC(=O)c1ccc2c(c1)NC(=O)C2=C(Nc1ccc(N(C)C(=O)CN2CCN(C)CC2)cc1)c1ccccc1,scaled lipid accumulation score,[3],0.976 (active)
CN1CCN(CC(=O)N2c3ccccc3C(=O)Nc3cccnc32)CC1 [Pirenzepine dihydrochloride],scaled lipid accumulation score,,≤ 0
same,scaled lipid accumulation score,[3],≤ 0
